Reference: PubChem BioAssay (EPA / NIEHS)
Activity calls are given as the source filed them. Rule for the calls: active = hit-call score of the fitted dose curve at least 0.9, where 1 is the maximum; inactive = score below 0.9.

Experiments:
Details in all cases: mRNA level, 48 h; actives raise or lower the signal
[1] = read-out: Lipase C (LIPC), LIPC (gene 3990); assay: LTEA_HepaRG_LIPC: Life Technologies and Expression Analysis (LTEA) Assay for Lipase C (LIPC) using HepaRG (AID 2283514)
How it was run: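 HepaRG cells, 48 h after plating, treated in duplicate for 48 h in serum-free induction medium over 8 half-log concentrations from 100 uM, 0.5% DMSO. LIPC mRNA by TaqMan qRT-PCR normalized to ACTB/GAPDH/POLR2A; bidirectional fit versus DMSO.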

[2] = read-out: Lipoprotein lipase (LPL), LPL (gene 4023); assay: LTEA_HepaRG_LPL: Life Technologies and Expression Analysis (LTEA) Assay for Lipoprotein lipase (LPL) using HepaRG (AID 2283515)
How it was run: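 Differentiated HepaRG cells, plated 48 h, then exposed 48 h in serum-free induction medium to 8 concentrations (top 100 uM, half-log steps) in 0.5% DMSO, duplicate. LPL mRNA measured by qRT-PCR, normalized to ACTB, GAPDH and POLR2A.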

[3] = read-out: MicroRNA 122 (MIR122), gene 406906; assay: LTEA_HepaRG_MIR122: Life Technologies and Expression Analysis (LTEA) Assay for MicroRNA 122 (MIR122) using HepaRG (AID 2283516); note: the transcript read is the microRNA miR-122
How it was run: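 HepaRG plated 48 h, switched to serum-free induction medium, then treated in duplicate for 48 h (100 uM top, half-log steps, 0.5% DMSO vehicle). RNA isolated, qRT-PCR performed, concentration-response fitted both directions relative to DMSO.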

[4] = read-out: matrix metalloproteinase-10 (MMP10), MMP10 (gene 4319); assay: LTEA_HepaRG_MMP10: Life Technologies and Expression Analysis (LTEA) Assay for matrix metalloproteinase-10 (MMP10) using HepaRG (AID 2283517)
How it was run: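 Differentiated HepaRG cells in serum-free induction medium exposed 48 h in duplicate to 8-point half-log series up to 100 uM in 0.5% DMSO. mRNA quantified by qRT-PCR, normalised to ACTB, GAPDH, POLR2A; bidirectional fit versus DMSO.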

MYC, MYC (gene 4609) = assay: LTEA_HepaRG_MYC: Life Technologies and Expression Analysis (LTEA) Assay for MYC using HepaRG (AID 2283518)
How it was run: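 Differentiated HepaRG cells exposed 48 h in serum-free induction medium to 8 concentrations (top 100 uM, half-log steps; 0.5% DMSO), duplicate. MYC mRNA measured by Fluidigm qRT-PCR, normalized to ACTB, GAPDH, POLR2A; bidirectional fit versus DMSO.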

[5] = read-out: matrix metalloproteinase-3 (MMP3), MMP3 (gene 4314); assay: LTEA_HepaRG_MMP3: Life Technologies and Expression Analysis (LTEA) Assay for matrix metalloproteinase-3 (MMP3) using HepaRG (AID 2283519)
How it was run: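 HepaRG cells (~100,000/well) in serum-free induction medium were dosed in duplicate for 48 h with an 8-point half-log series from 100 uM, 0.5% DMSO. MMP3 mRNA was quantified by Fluidigm TaqMan qRT-PCR, normalized to three housekeeping genes.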

[6] = read-out: Paternally Expressed 10 (PEG10), PEG10 (gene 23089); assay: LTEA_HepaRG_PEG10: Life Technologies and Expression Analysis (LTEA) Assay for Paternally Expressed 10 (PEG10) using HepaRG (AID 2283520)
How it was run: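 HepaRG, 48 h post-plating → serum-free induction medium → 48 h chemical exposure (duplicate, 8-pt, max 100 uM, half-log, 0.5% DMSO) → lysis in RLT → TaqMan qRT-PCR for PEG10, ACTB/GAPDH/POLR2A normalisation.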

[7] = read-out: Protein phosphatase 2A (PPP2R4), PTPA (gene 5524); assay: LTEA_HepaRG_PPP2R4: Life Technologies and Expression Analysis (LTEA) Assay for Protein phosphatase 2A (PPP2R4) using HepaRG (AID 2283522)
How it was run: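 Readout is PPP2R4 transcript level by microfluidic qRT-PCR after 48 h chemical treatment of human HepaRG liver cells. Concentrations spanned 100 uM downward in half-log steps; gain or loss of signal was fitted relative to DMSO.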

[8] = read-out: Phosphatase and tensin (PTEN), PTEN (gene 5728); assay: LTEA_HepaRG_PTEN: Life Technologies and Expression Analysis (LTEA) Assay for Phosphatase and tensin (PTEN) using HepaRG (AID 2283523)
How it was run: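 HepaRG cells, 48 h after plating, exposed in duplicate for 48 h in serum-free induction medium to 8 half-log concentrations up to 100 uM (0.5% DMSO). PTEN mRNA by qRT-PCR, normalized to ACTB, GAPDH, POLR2A; bidirectional fit versus DMSO.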

[9] = read-out: solute carrier (SLC22A1), SLC22A1 (gene 6580); assay: LTEA_HepaRG_SLC22A1: Life Technologies and Expression Analysis (LTEA) Assay for solute carrier (SLC22A1) using HepaRG (AID 2283524)
How it was run: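 Differentiated human HepaRG cells in serum-free induction medium, exposed 48 h in duplicate to 8-point half-log series from 100 µM top in 0.5% DMSO. SLC22A1 mRNA by TaqMan qRT-PCR normalized to ACTB, GAPDH, POLR2A; bidirectional fit versus DMSO.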

[10] = read-out: Pyruvate Dehydrogenase Kinase 4 (PDK4), PDK4 (gene 5166); assay: LTEA_HepaRG_PDK4: Life Technologies and Expression Analysis (LTEA) Assay for Pyruvate Dehydrogenase Kinase 4 (PDK4) using HepaRG (AID 2283525)
How it was run: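 HepaRG cells plated 48 h, then switched to serum-free induction medium and exposed in duplicate for 48 h to 8 half-log concentrations from 100 uM in 0.5% DMSO. PDK4 mRNA measured by qRT-PCR, normalized to ACTB, GAPDH and POLR2A; bidirectional fit versus DMSO.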

[11] = read-out: NAD(P)H dehydrogenase [quinone] 1 (NQO1), NQO1 (gene 1728); assay: LTEA_HepaRG_NQO1: Life Technologies and Expression Analysis (LTEA) Assay for NAD(P)H dehydrogenase [quinone] 1 (NQO1) using HepaRG (AID 2283526)
How it was run: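 HepaRG, 48 h post-plating → serum-free induction medium → test chemical 48 h (duplicate, 100 uM top, half-log x8, 0.5% DMSO) → RNA isolation → qRT-PCR, ACTB/GAPDH/POLR2A normalization; bidirectional curve fit vs DMSO baseline.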

[12] = read-out: Nuclear factor erythroid 2-related factor 2 (Homo sapiens) (UniProt Q16236); assay: LTEA_HepaRG_NFE2L2: Life Technologies and Expression Analysis (LTEA) Assay for Nuclear factor erythroid 2-related factor 2 (NFE2L2) Transcription Factor using HepaRG (AID 2283527)
How it was run: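 Differentiated human HepaRG cells, serum-free induction medium, exposed 48 h in duplicate to eight half-log concentrations up to 100 uM in 0.5% DMSO. NFE2L2 mRNA by Fluidigm TaqMan qRT-PCR, normalised to ACTB, GAPDH, POLR2A; bidirectional change versus DMSO.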

[13] = read-out: succinate dehydrogenase complex iron sulfur subunit B (SDHB), SDHB (gene 6390); assay: LTEA_HepaRG_SDHB: Life Technologies and Expression Analysis (LTEA) Assay for succinate dehydrogenase complex iron sulfur subunit B (SDHB) using HepaRG (AID 2283528)
How it was run: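 SDHB transcript level read by TaqMan qRT-PCR, housekeeping-normalised (ACTB, GAPDH, POLR2A), after 48 h chemical treatment of plated HepaRG cells; eight concentrations top 100 uM, half-log steps, 0.5% DMSO, duplicates; fitted both directions against DMSO.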

[14] = read-out: Signal transducer and activator of transcription 3 (Homo sapiens) (UniProt P40763); assay: LTEA_HepaRG_STAT3: Life Technologies and Expression Analysis (LTEA) Assay for Signal transducer and activator of transcription (STAT3) using HepaRG (AID 2283529)
How it was run: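 Differentiated HepaRG cells, serum-free induction medium, dosed 48 h in duplicate, 8 half-log concentrations from 100 uM in 0.5% DMSO. STAT3 mRNA by qRT-PCR, normalised to ACTB, GAPDH, POLR2A; bidirectional fit versus DMSO.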

[15] = read-out: solute carrier (SLCO1B1), SLCO1B1 (gene 10599); assay: LTEA_HepaRG_SLCO1B1: Life Technologies and Expression Analysis (LTEA) Assay for solute carrier (SLCO1B1) using HepaRG (AID 2283530)
How it was run: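 Differentiated human HepaRG cells were exposed for 48 h in serum-free induction medium to eight half-log concentrations, top 100 uM, in 0.5% DMSO. SLCO1B1 mRNA was measured by qRT-PCR, normalized to ACTB, GAPDH and POLR2A, and fitted bidirectionally against DMSO.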

[16] = read-out: sulfotransferase 2A1 (SULT2A1), SULT2A1 (gene 6822); assay: LTEA_HepaRG_SULT2A1: Life Technologies and Expression Analysis (LTEA) Assay for sulfotransferase 2A1 (SULT2A1) using HepaRG (AID 2283531)
How it was run: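 HepaRG human liver cells, 48 h exposure in serum-free induction medium to 8 half-log concentrations topping at 100 µM (0.5% DMSO), duplicate wells. SULT2A1 mRNA measured by TaqMan qRT-PCR, normalized to ACTB/GAPDH/POLR2A; bidirectional fit against DMSO.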

[17] = read-out: Transforming Growth Factor (TGFA), TGFA (gene 7039); assay: LTEA_HepaRG_TGFA: Life Technologies and Expression Analysis (LTEA) Assay for Transforming Growth Factor (TGFA) using HepaRG (AID 2283532)
How it was run: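 Differentiated HepaRG cells exposed 48 hours in serum-free induction medium, 0.5% DMSO vehicle, 8-point half-log series from 100 uM, in duplicate. TGFA mRNA by TaqMan qRT-PCR, normalised to ACTB, GAPDH, POLR2A; bidirectional fit versus DMSO.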

[18] = read-out: Transforming Growth Factor (TGFB1), TGFB1 (gene 7040); assay: LTEA_HepaRG_TGFB1: Life Technologies and Expression Analysis (LTEA) Assay for Transforming Growth Factor (TGFB1) Transporter using HepaRG (AID 2283533)
How it was run: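 Differentiated HepaRG cells exposed 48 hr in serum-free induction medium to eight half-log concentrations up to 100 uM (0.5% DMSO), duplicate; TGFB1 mRNA by TaqMan qRT-PCR normalised to ACTB, GAPDH, POLR2A; bidirectional fit against DMSO.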

[19] = read-out: Nuclear factor NF-kappa-B p105 subunit (Homo sapiens) (UniProt P19838); assay: LTEA_HepaRG_NFKB1: Life Technologies and Expression Analysis (LTEA) Assay for Nuclear Factor Kappa B Subunit 1 (NFKB1) using HepaRG (AID 2283521)
How it was run: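 NFKB1 transcript was measured by TaqMan qRT-PCR on Fluidigm arrays, normalised to three housekeeping genes and fitted in both directions against 0.5% DMSO. HepaRG cells were dosed in duplicate for 48 h in serum-free induction medium, eight half-log steps from 100 uM.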

Chain of Signal transducer and activator of transcription 3 (Homo sapiens) (P40763 whole entry, looked up): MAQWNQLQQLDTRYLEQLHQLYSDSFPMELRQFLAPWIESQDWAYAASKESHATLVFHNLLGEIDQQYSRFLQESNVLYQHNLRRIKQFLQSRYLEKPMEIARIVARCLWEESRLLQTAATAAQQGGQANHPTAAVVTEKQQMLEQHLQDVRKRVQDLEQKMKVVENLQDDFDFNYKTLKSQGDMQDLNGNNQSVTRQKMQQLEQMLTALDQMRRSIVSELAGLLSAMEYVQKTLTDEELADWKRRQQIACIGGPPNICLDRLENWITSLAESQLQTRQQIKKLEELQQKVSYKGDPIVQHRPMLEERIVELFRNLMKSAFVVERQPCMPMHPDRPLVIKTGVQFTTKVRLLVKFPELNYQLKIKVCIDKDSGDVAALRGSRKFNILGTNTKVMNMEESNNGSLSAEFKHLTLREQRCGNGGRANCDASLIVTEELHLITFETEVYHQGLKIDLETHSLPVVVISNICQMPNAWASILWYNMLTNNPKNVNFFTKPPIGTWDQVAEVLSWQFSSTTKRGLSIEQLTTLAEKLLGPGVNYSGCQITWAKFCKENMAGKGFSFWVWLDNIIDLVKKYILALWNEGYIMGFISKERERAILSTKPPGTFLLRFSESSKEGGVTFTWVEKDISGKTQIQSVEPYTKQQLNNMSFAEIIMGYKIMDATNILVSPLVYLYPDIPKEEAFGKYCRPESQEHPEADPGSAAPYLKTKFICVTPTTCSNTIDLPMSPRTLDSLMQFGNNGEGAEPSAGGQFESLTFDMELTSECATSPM
Chain of Nuclear factor erythroid 2-related factor 2 (Homo sapiens) (Q16236 whole entry, looked up): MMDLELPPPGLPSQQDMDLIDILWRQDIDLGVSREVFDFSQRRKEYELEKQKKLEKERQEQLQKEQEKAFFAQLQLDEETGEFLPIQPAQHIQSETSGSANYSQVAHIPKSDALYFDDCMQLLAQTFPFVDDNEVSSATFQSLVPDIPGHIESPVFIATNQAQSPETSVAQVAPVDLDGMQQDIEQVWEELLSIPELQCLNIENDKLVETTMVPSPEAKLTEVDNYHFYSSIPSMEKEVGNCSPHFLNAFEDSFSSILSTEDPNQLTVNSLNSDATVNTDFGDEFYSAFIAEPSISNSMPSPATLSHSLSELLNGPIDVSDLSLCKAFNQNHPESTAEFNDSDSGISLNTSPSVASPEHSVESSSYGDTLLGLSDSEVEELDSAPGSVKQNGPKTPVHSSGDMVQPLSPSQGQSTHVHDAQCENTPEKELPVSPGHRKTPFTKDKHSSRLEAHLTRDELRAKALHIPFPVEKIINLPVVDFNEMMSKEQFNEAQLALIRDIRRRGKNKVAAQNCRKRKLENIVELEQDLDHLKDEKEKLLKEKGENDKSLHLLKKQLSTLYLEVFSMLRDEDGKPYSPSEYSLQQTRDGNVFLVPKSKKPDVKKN
Chain of Nuclear factor NF-kappa-B p105 subunit (Homo sapiens) (P19838 whole entry, looked up): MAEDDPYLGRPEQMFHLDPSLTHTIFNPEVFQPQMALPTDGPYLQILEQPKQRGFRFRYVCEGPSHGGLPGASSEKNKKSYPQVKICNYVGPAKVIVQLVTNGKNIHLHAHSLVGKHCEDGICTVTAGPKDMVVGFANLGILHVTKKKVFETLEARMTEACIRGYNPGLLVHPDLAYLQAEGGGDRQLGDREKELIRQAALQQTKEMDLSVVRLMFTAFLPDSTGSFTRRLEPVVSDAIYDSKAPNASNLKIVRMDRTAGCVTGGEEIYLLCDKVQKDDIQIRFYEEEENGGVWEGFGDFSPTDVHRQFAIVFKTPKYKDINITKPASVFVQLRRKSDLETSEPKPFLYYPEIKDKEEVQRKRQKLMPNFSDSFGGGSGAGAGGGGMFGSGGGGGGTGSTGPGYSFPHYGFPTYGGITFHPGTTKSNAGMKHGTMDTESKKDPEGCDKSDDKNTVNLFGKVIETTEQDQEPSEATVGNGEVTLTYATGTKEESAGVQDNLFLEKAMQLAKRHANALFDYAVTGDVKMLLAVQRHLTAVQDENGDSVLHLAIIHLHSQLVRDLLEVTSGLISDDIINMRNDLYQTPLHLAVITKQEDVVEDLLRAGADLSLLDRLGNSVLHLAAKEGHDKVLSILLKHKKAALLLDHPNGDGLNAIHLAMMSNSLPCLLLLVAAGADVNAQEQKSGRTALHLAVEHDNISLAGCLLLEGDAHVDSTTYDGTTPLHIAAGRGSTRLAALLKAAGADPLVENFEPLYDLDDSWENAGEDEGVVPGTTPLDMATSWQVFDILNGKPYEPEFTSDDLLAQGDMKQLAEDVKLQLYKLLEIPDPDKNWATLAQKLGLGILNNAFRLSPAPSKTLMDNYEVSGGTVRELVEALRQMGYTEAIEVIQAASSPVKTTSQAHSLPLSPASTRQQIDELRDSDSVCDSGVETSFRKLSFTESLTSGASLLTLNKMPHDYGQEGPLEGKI

Q: What does the source list for `COCC(C)OCC(C)OCC(C)O` (stereo not given)?
A: outcome [1]: inactive; outcome [2]: inactive; outcome [3]: inactive; outcome [4]: inactive; outcome (MYC, MYC (gene 4609)): inactive; outcome [5]: inactive; outcome [6]: inactive; outcome [7]: inactive; outcome [8]: inactive; outcome [9]: inactive; outcome [10]: inactive; outcome [11]: inactive; outcome [12]: inactive; outcome [13]: inactive; outcome [14]: inactive; outcome [15]: inactive; outcome [16]: inactive; outcome [17]: inactive; outcome [18]: inactive

Q: Which outcome [1] does the source give for `CCN(CC)C(=O)c1cc(S(=O)(=O)Cc2ccccc2)c(N2CCC(c3ccccc3)CC2)cc1N(CC)CCN(C)C` here?
A: Its outcome is “inactive”.

Q: And the AC50 [2]?
A: Its AC50 is 31.6 µM (active).

Q: And the AC50 [3]?
A: The AC50 was 30.5 µM (active).

Q: And the AC50 [4]?
A: The AC50 was 30.5 µM (active).

Q: And the outcome (MYC, MYC (gene 4609))?
A: The outcome was “inactive”.

Q: And the outcome [5]?
A: The outcome was “inactive”.

Q: What about the outcome [6] of the same compound?
A: The outcome was “inactive”.

Q: What about the outcome [7] of the same compound?
A: The outcome was “inactive”.

Q: What about the AC50 [8] of the same compound?
A: Its AC50 is 22.9 µM (active).

Q: What about the outcome [9] of the same compound?
A: The outcome was “inactive”.

Q: What about the outcome [10] of the same compound?
A: The outcome was “inactive”.

Q: And the AC50 [12]?
A: Its AC50 is 29.1 µM (active).

Q: What about the outcome [13] of the same compound?
A: Its outcome is “inactive”.

Q: And the outcome [14]?
A: Its outcome is “inactive”.

Q: What about the AC50 [15] of the same compound?
A: Its AC50 is 33.3 µM (active).

Q: What about the AC50 [16] of the same compound?
A: Its AC50 is 32.6 µM (active).

Q: And the AC50 [17]?
A: The AC50 was 27.9 µM (active).

Q: What about the outcome [18] of the same compound?
A: The outcome was “inactive”.

Q: How did the outcome [1] turn out when `CC(C)(O)c1ccc(CNC(=O)c2cccnc2Oc2ccc3nonc3c2)cc1` was run?
A: The outcome was “inactive”.

Q: What about the outcome [2] of the same compound?
A: The outcome was “inactive”.

Q: What about the outcome [3] of the same compound?
A: Its outcome is “inactive”.

Q: And the outcome [4]?
A: The outcome was “inactive”.

Q: What about the outcome (MYC, MYC (gene 4609)) of the same compound?
A: Its outcome is “inactive”.

Q: And the outcome [5]?
A: The outcome was “inactive”.

Q: What about the outcome [6] of the same compound?
A: The outcome was “inactive”.

Q: And the outcome [19]?
A: The outcome was “inactive”.

Q: What about the outcome [8] of the same compound?
A: The outcome was “inactive”.

Q: And the outcome [9]?
A: Its outcome is “inactive”.

Q: And the outcome [10]?
A: Its outcome is “inactive”.

Q: And the outcome [11]?
A: The outcome was “inactive”.

Q: And the outcome [12]?
A: The outcome was “inactive”.

Q: And the outcome [13]?
A: The outcome was “inactive”.

Q: What about the outcome [14] of the same compound?
A: Its outcome is “inactive”.

Q: What about the outcome [15] of the same compound?
A: Its outcome is “inactive”.

Q: What about the outcome [16] of the same compound?
A: Its outcome is “inactive”.

Q: And the outcome [17]?
A: Its outcome is “inactive”.
